Screening data (PubChem)
Most compounds without a hit are left out; they make up all but 4% or so of the library.
PAX8 inh HTS = inhibitors of PAX8 transcriptional activity in RMG-I cells | RMG-I TPO-luciferase reporter, SteadyGlo, 24 h | inhibition, % at 12.6 µM | 360,000 tested, 1.2% active | AID 652154;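 active = mean replicate inhibition at least 60% with every replicate also reaching 60%; inconclusive = only one of the two criteria is met; inactive = mean below 60% and not all replicates reaching 60%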;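 also: luciferase light reporting Pax8 driven TPO promoter activity; plate controls were median of neutral control wells for no effect and mitoxantrone controls for full effect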
Beta apoptosis = blocks beta cell apoptosis. protection from apoptosis, % (no concentration beside the values). 300,000 tested, 0.8% active. AID 435005. INS-1E cytokine-induced death, ATP luminescence, 48 h; percent of positive-control rescue, neutral wells zero;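 active = Every replicate reaches about 75%, or at least half do and their mean reaches it too, limit read from the data; inconclusive = At least half of replicates reach the limit but their mean does not; inactive = Under half of replicates reach the limit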;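 also: 0% = cytokine-treated negative control wells and 100% = positive control rescue; higher means more ATP so stronger rescue from cytokine killing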
Shn3 3UTR inh = reduces Shn3 3'UTR luciferase signal in osteoblasts. Clone20 osteoblast Shn3 3'UTR firefly luciferase, 24 h. inhibition, % at 12.5 µM. 360,000 tested, 0.52% active. AID 588674;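 active = mean inhibition of at least 75% with every replicate also reaching 75%; inconclusive = mean inhibition at least 75% but some replicate below; inactive = mean inhibition below 75%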;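 also: 0% = median of neutral control wells and 100% = pilot-screen positive control compound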
Mdm2-MdmX inh = inhibitors of human Mdm2/MdmX interaction; O15151+Q00987; SaOS-2 split-luciferase Mdm2/MdmX complementation, luminescence; inhibition, % at 8 µM; 330,000 tested, 3% active;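 active = inhibition of at least 50% at 8 µM in the primary screen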
Target sequence (O15151 whole entry, looked up): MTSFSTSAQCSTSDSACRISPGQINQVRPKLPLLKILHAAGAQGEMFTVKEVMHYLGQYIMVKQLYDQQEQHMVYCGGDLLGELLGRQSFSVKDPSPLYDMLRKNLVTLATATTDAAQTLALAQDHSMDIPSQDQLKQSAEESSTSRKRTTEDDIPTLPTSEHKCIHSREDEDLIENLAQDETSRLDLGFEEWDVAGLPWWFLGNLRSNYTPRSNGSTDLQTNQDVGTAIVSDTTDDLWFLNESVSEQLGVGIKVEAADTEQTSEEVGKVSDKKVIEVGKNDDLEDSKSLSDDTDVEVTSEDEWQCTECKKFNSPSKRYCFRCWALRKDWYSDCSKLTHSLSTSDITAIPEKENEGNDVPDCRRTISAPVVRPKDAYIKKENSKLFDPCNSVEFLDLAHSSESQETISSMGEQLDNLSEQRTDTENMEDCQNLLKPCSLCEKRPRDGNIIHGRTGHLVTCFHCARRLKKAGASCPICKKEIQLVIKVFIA
Target sequence (Q00987 whole entry, looked up): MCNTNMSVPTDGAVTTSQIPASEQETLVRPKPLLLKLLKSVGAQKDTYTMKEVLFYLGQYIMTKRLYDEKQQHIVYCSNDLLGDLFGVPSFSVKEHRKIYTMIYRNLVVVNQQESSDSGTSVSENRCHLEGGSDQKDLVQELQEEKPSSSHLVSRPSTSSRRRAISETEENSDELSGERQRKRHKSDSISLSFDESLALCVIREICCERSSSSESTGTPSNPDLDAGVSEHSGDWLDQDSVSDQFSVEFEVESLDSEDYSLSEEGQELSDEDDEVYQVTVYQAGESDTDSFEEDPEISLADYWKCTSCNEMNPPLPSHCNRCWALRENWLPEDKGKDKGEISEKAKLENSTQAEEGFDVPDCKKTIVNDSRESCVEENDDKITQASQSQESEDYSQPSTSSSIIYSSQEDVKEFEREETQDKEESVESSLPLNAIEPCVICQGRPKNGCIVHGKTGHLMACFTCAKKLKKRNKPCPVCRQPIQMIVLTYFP
Gli-Sufu antag = blocks Gli-Sufu signaling in a luciferase reporter; Sufu-KO-LIGHT fibroblasts, Gli luciferase reporter luminescence; inhibition, % at 5 µM; 340,000 tested, 0.74% active; AID 588413;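 active = inhibition above about 55%, limit read from the data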;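 also: 0% = DMSO-treated cells and 100% = wells with medium but no cells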
CSC inhib = blocks cancer stem cells; 300,000 tested, 1.1% active; inhibition, % at 7.5 µM; cancer stem cell-like cells viability, luminescence; AID 2717; in the data active = inhibition above about 75%; inconclusive = no clear call, values can overlap the other calls; tested in HMLE shEcad cells
Mdm2 MdmX conf = human Mdm2/MdmX binding inhibition, confirmed; inhibition, % at 8 µM; AID 489028; luminescent assay; 10,000 tested, 55% active; shares compounds with Mdm2-MdmX inh; in the data active = inhibition above about 40%
Full FLuc ctr = full-length luciferase inhibition in Mdm2/MdmX counter-screen; shares compounds with Mdm2-MdmX inh; SaOS-2 full-length luciferase counterscreen, luminescence; inhibition, % at 8 µM; 6,200 tested, 77% active;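 active = mean inhibition at 8 µM reaching about 37%, which flags the compound as non-specific, limit read from the data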;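 also: p53-null SaOS-2 cells with luciferase driven by a doxycycline-inducible promoter; compound on cells about two nights before reading with doxycycline added after day one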
* marks the source's active call; other numbers are inactive results; ? = inconclusive; . = no result given.

SMILES	PAX8 inh HTS	Beta apoptosis	Shn3 3UTR inh	Mdm2-MdmX inh	Gli-Sufu antag	CSC inhib	Mdm2 MdmX conf	Full FLuc ctr
CC(=O)c1cc2c(cc1NC(=O)c1ccc(Cl)cc1)OCCO2	-2.8	.	8.3	56.9*	7.9	3.7	6.6	.
CCN1CCCC1CNC(=O)c1ccc(Sc2ccccc2Cl)c([N+](=O)[O-])c1 (stereo not given)	1.7	9.4	-10.8	48.7	5.3	74.1	.	.
CC(C)NCC(O)Cn1c2c(c3ccccc31)CCc1c-2cnn1-c1ccccc1 (stereo not given)	.	113.4*	9.0	98.1*	14.8	14.3	73.7*	12.2
Cc1ccc(S(=O)(=O)N(C)C[C@H]2Oc3c(NC(=O)Nc4cccc5ccccc45)cccc3C(=O)N([C@H](C)CO)C[C@H]2C)cc1	-33.7	.	.	.	.	.	.	.
C[C@@H]1CN([C@H](C)CO)C(=O)c2cc(NC(=O)c3ccncc3)ccc2O[C@@H]1CN(C)Cc1ccccc1	-6.8	.	.	.	.	.	.	.
CCN1C(=O)/C(=C\c2ccc(F)cc2)N=C1SCC(=O)NCc1ccco1	-12.1	-11.0	-24.5	29.0	2.3	-8.9	.	.
CCCN1[C@@H]2c3ccc(-c4ccccc4F)c(=O)n3C[C@H]1[C@H](CO)[C@H]2C(=O)NCC	3.1	.	.	.	.	.	.	.
C/C(=N/NC(=O)c1ccc(C)s1)c1cccc(NC(=O)COc2ccc(Cl)cc2C)c1	-9.1	-1.9	-14.1	88.8*	-7.6	3.9	-0.3	.
COC1=C(N)C(=O)c2nc(-c3nc(C(=O)O)c(C)c(-c4ccc(OC)c(OC)c4O)c3N)ccc2C1=O	.	.	114.2*	100.3*	88.8*	.	100.0*	1.6
O=C(CS(=O)(=O)c1ccccc1)Nc1nc(-c2ccc(F)cc2)cs1	8.9	-2.1	-3.9	0.7	1.9	0.7	.	.
C[C@@H]1CCCCO[C@H](CN(C)C(=O)NC2CCCCC2)[C@H](C)CN([C@H](C)CO)C(=O)c2cc(NC(=O)NC3CCCCC3)ccc2O1	36.0	.	.	.	.	.	.	.
C[C@@H](O)CNC(=O)c1[nH]cnc1C(=O)Nc1ccc(CNC(=O)OC(C)(C)C)cc1	-0.7	.	-1.4	.	.	.	.	.
CN1CCN(C(=O)C[C@@H]2CC[C@H]3[C@@H](COc4ccc(NC(=O)c5cscn5)cc4C(=O)N3C)O2)CC1	-10.3	.	.	.	.	.	.	.
COc1ccc(NC(=O)Cn2nnc(C(=O)NCc3cccs3)c2N)cc1OC	-2.2	.	-34.8	19.2	-8.2	-14.7	.	.
CCCn1c2ccccc2c2cnn(CC(=O)NC3CCCC(C)C3C)c(=O)c21 (stereo not given)	-4.4	-6.4	15.8	88.9*	13.7	-14.1	-2.4	.
C=CCN1C(=O)[C@]2(O[C@H](CCO)[C@@H]([Si](C)(C)c3ccc(OC)cc3)[C@@H]2C)c2cc(N3CCCCC3=O)ccc21	-0.6	.	.	.	.	.	.	.
CC(C)CN(Cc1cc(=O)oc2cc(-c3ccccc3)c(O)cc12)CC(C)C	-20.7	41.8	14.2	79.9*	-7.6	109.4*	-5.3	.
Cc1cc(NC(=O)c2cncc(Br)c2)ccc1NC(=O)c1cc2ccccc2o1	-0.6	59.6	68.5	74.5*	3.2	-8.7	50.7*	28.6
Cc1ccc(C(=O)Cn2c(=N)n(CCN3CCOCC3)c3ccccc32)cc1	-5.0	-5.5	-7.8	-11.0	11.2	-0.3	.	.
C[C@@H]1CCCCO[C@@H](CN(C)C(=O)CCC(F)(F)F)[C@H](C)CN([C@H](C)CO)C(=O)c2cc(NC(=O)c3ccccc3)ccc2O1	14.4	.	.	.	.	.	.	.
C[C@@H]1CN([C@@H](C)CO)C(=O)c2cc(-c3ccncc3)cnc2O[C@H]1CN(C)C(=O)Cc1cccnc1	-3.5	.	.	.	.	.	.	.
O=C(Nc1ccc(F)cc1)N[C@@H]1CC[C@@H](CC(=O)N2CCCCC2)O[C@H]1CO	3.5	.	.	.	.	.	.	.
Cc1ccc(S(=O)(=O)Nc2cccc(-c3ccc4nncn4n3)c2)cc1	26.6	12.2	6.4	63.4*	7.8	3.2	77.8*	65.7*
COc1cc2cncc(Cc3ccc(Cl)cc3)c2cc1OC	.	-9.6	44.9	68.6*	1.2	0.5	65.3*	26.2
Cc1ccc(S(=O)(=O)Nc2ccc3c(c2)C(=O)N([C@@H](C)CO)C[C@H](C)[C@H](CN(C)Cc2ccc(C(=O)O)cc2)OCCCC[C@H](C)O3)cc1	-13.6	.	.	.	.	.	.	.
SMILES	PAX8 inh HTS	Beta apoptosis	Shn3 3UTR inh	Mdm2-MdmX inh	Gli-Sufu antag	CSC inhib	Mdm2 MdmX conf	Full FLuc ctr
COc1ccc2c(c1)O[C@H](c1ccc3c(c1)OCO3)[C@@H](OC(=O)Nc1cc(OC)c(OC)c(OC)c1)C2=O	.	.	.	61.3*	.	-20.0	62.3*	66.9*
CC(C)(C)c1ccc(CS(=O)(=O)CC2(O)CCN(C(=O)c3cccc(C(F)(F)F)c3)CC2)cc1	-6.2	.	-11.4	61.4*	-3.3	-6.8	1.4	.
CCOC(=O)COn1c(=O)c(-c2ccc(OC)c(OC)c2)[n+]([O-])c2ccccc21	.	28.1	.	92.7*	.	-13.2	29.4	.
Cc1ccc(COc2ccccc2-c2cc(C(=O)N/N=C/c3cccnc3)[nH]n2)cc1	17.1	3.7	-3.0	55.3*	-4.3	77.5*	58.6*	71.7*
CCCn1c(NC(=O)c2cccc(S(=O)(=O)N3CCCC3)c2)nc2ccccc21	73.8*	20.8	71.4	93.3*	-7.0	.	75.8*	57.4*
COc1ccc(CN(C)C[C@@H]2Oc3c(NC(=O)NC4CCCCC4)cccc3C(=O)N([C@H](C)CO)C[C@@H]2C)cc1	-9.3	.	.	.	.	.	.	.
Cc1cc(C)cc(N(CCC(=O)Nc2nnc(C3CC3)s2)S(=O)(=O)c2ccc(Cl)cc2)c1	7.2	-3.4	21.5	51.3*	7.2	22.9	59.9*	76.5*
O=C(CSc1cccc2cccnc12)N1CCCC1	.	54.2	39.5	66.3*	20.0	17.8	3.5	.
Nc1nonc1-n1nnc(C(=O)N/N=C/c2ccc(OCc3ccc(F)cc3)cc2)c1COc1ccccc1	-43.6	7.5	9.9	52.5*	-1.6	26.5	16.3	.
CCCCCc1cc(=O)oc2c(C(CCN3CCCC(C)C3)c3ccc(OC)cc3)c(OC)cc(OC)c12 (stereo not given)	32.1	109.1*	28.2	86.4*	11.5	101.8*	41.5*	50.1*
COC(=O)C1=C/c2ccccc2C(C2CC2)N(Cc2ccc(OC)cc2)/C=C\1C(=O)OC (stereo not given)	-9.4	.	.	.	.	.	.	.
CCC(=O)Nc1ccc2c(c1)C(=O)N(C)C[C@H](OC)[C@@H](C)CN(C(=O)Cc1ccccn1)[C@@H](C)CO2	-10.0	.	.	.	.	.	.	.
COc1cc(OC)c(C(=O)/C=C/c2ccc(OCc3ccccc3)c(OC)c2)c(OC)c1	37.3	.	5.6	60.4*	-0.9	.	22.4	.
Cc1oc(-c2ccc(Cl)cc2)nc1CN1CCC(C(=O)NCCCN2CCCC(C)C2)CC1 (stereo not given)	?	3.5	-16.2	100.4*	23.2	-20.4	96.3*	21.2
CCOC(=O)C1CCN(c2ccccc2CN2CCN(c3ccccc3OCC)CC2)CC1	.	-2.7	24.9	63.3*	14.6	13.4	37.8	71.4*
C[C@@H]1CN([C@H](C)CO)C(=O)c2cc(NC(=O)c3ccncc3)ccc2O[C@@H]1CN(C)Cc1ccncc1	-0.8	.	.	.	.	.	.	.
C[C@H](CO)N1C[C@H](C)[C@@H](CN(C)S(C)(=O)=O)Oc2ccc(NS(=O)(=O)c3cccs3)cc2CC1=O	3.0	.	.	.	.	.	.	.
CC(C)C[C@H](NC(=O)c1[nH]cnc1C(=O)Nc1ccc(CNC(=O)OC(C)(C)C)cc1)C(=O)OC(C)(C)C	34.8	24.2	22.0	52.5*	-2.7	28.3	-8.9	.
CCN(CC)C(=O)Oc1ccc(Cl)c2cccnc12	26.4	-1.4	5.8	4.4	-3.3	-8.5	.	.
